These results are taken from PubChem BioAssay AID1159580 (chemical genetic matrix, 2015).

The assay in a line: chemical genetic growth profiling, strain panel (AID 1159580).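 Further: tested at 20 µM; growth read once vehicle control cultures reached saturation at 30 °C; 1 = growth at the plate median or of vehicle wells; lower values mean less growth of the strain.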 The following applies: growth OD.
Setting [1] is: S. cerevisiae deletion strains, locus YAL013W, strain DEP1, hits give low values.
Setting [2] is: S. cerevisiae deletion strains, locus YGR078C, strain PAC10, hits give low values.
The mark [3] stands for this setting: S. cerevisiae deletion strains, locus YNL322C, strain KRE1, hits give low values.

Out of some 5,500 compounds screened, about 2,000 (36%) were called active. Inconclusive results (about 18%) are left out. The list shows a part of the results. Values without a mark were called inactive. No stated cut-off is given here; in the data, active means normalized growth mostly below about 0.91 (no sharp cut-off); inconclusive means no clear call, values can overlap the other calls; inactive means mostly above about 0.92.

In the case of `O=C1c2ccccc2C(=O)C1(c1ccccc1)[N+](=O)[O-]`, the normalized growth by setting is: under setting [1], 0.848 (active); (S. cerevisiae deletion strains, locus YBR229C, strain ROT2, hits give low values) 0.78 (active); (S. cerevisiae deletion strains, locus YCL061C, strain MRC1, hits give low values) 0.818 (active); (S. cerevisiae deletion strains, locus YDL101C, strain DUN1, hits give low values) 0.776 (active); (S. cerevisiae deletion strains, locus YDL134C, strain PPH21, hits give low values) 0.897 (active); (S. cerevisiae deletion strains, locus YEL061C, strain CIN8, hits give low values) 0.943. In addition, the normalized growth is 0.664 (active) under setting [2]; 0.587 (active) (S. cerevisiae deletion strains, locus YHR030C, strain SLT2, hits give low values); 0.811 (active) (S. cerevisiae deletion strains, locus YHR087W, strain rtc3, hits give low values); 0.861 (active) (S. cerevisiae deletion strains, locus YJR043C, strain POL32, hits give low values); 0.747 (active) (S. cerevisiae deletion strains, locus YJR075W, strain HOC1, hits give low values); 0.734 (active) (S. cerevisiae deletion strains, locus YLR039C, strain RIC1, hits give low values). The normalized growth (S. cerevisiae deletion strains, locus YLR058C, strain SHM2 (second series), hits give low values) was 1.03; the normalized growth (S. cerevisiae deletion strains, locus YLR085C, strain ARP6, hits give low values) is 0.975; the normalized growth (S. cerevisiae deletion strains, locus YLR262C, strain YPT6, hits give low values) is 0.8 (active); the normalized growth (S. cerevisiae deletion strains, locus YML094W, strain GIM5, hits give low values) is 0.946; the normalized growth (S. cerevisiae deletion strains, locus YMR219W, strain ESC1, hits give low values) was 0.832 (active); the normalized growth (S. cerevisiae deletion strains, locus YMR263W, strain SAP30, hits give low values) is 0.813 (active). The normalized growth reads like this: (S. cerevisiae deletion strains, locus YMR307W, strain GAS1, hits give low values) 0.919; (S. cerevisiae deletion strains, locus YNL153C, strain GIM3, hits give low values) 0.803 (active); (S. cerevisiae deletion strains, locus YNL298W, strain CLA4 (second series), hits give low values) 0.956; under setting [3], 1.01; (S. cerevisiae deletion strains, locus YNR030W, strain Alg12, hits give low values) 0.0637 (active); (S. cerevisiae deletion strains, locus YOL006C, strain TOP1, hits give low values) 0.893. The normalized growth reads like this: (S. cerevisiae deletion strains, locus YPL055C, strain LGE1, hits give low values) 0.799 (active); (S. cerevisiae deletion strains, locus YPL241C, strain CIN2, hits give low values) 0.0628 (active); (S. cerevisiae deletion strains, locus YPR135W, strain CTF4, hits give low values) 0.798; (S. cerevisiae strains, strain wild type, hits give low values) 0.985.
As for `O=C1NC(=O)C(c2ccccc2)(c2ccccc2)N1`, the normalized growth was 1.01 under setting [1]; 1.1 (S. cerevisiae deletion strains, locus YAL040C, strain CLN3, hits give low values); 1 (S. cerevisiae deletion strains, locus YCL061C, strain MRC1 (second series), hits give low values); 1.02 (S. cerevisiae deletion strains, locus YDR363W, strain ESC2, hits give low values); 0.991 (S. cerevisiae deletion strains, locus YER002W, strain NOP16, hits give low values); 1.02 under setting [2]. Moreover, the normalized growth (S. cerevisiae deletion strains, locus YNL128W, strain TEP1, hits give low values) is 1; the normalized growth (S. cerevisiae deletion strains, locus YNL175C, strain NOP13, hits give low values) is 0.993; the normalized growth (S. cerevisiae deletion strains, locus YNL197C, strain WHI3, hits give low values) is 1.01; the normalized growth (S. cerevisiae deletion strains, locus YNL224C, strain SQS1, hits give low values) was 0.975; the normalized growth under setting [3] was 1.03; the normalized growth (S. cerevisiae deletion strains, locus YOR083W, strain WHI5 (second series), hits give low values) was 1.03.
